Assay outcomes from PubChem BioAssay.
OvCa metastasis – blocks SKOV3ip1 adhesion and invasion in omental model; SKOV3ip1-GFP adhesion/invasion on 3D omental model, fluorescence; Potency, µM (highest dose often 45.8 µM), without a hit: at the top dose activity change, negative = inhibition, most hits filed as inhibitors; 46,000 tested, 0.1% active;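 further: potency means the concentration at half of the fitted maximal effect; plate controls were DMSO wells for no effect and tomatine positive control wells for full effect; nearly all actives have a fitted effect of over 65% in size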
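A 3D layer of primary human omental fibroblasts, mesothelial cells, fibronectin and collagen I, grown 48 hr, received SKOV3ip1-GFP cells in serum-free medium plus compounds at 0.36-46 umol/L. After 2 hr RT and 16 hr 37 C, fixed adherent GFP cells were counted; normalized to DMSO and tomatine.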
DRV1 agonist – activates human resolvin D1 receptor GPR32; CHO-K1 GPR32 beta-arrestin PathHunter luminescence, 90 min; zero percent set by DMSO-only wells; 48,000 tested, 2.5% active; O75388; activation, % at 76.9 µM; AID 1346428;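 active means activation of at least 60% and not above a set upper limit, about 1 call in 100 departs from these limits; inconclusive means activation of 40% to 60%, or above that upper limit; inactive means activation under 40%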; further: 0% is about no effect
Target sequence (O75388 whole entry, looked up): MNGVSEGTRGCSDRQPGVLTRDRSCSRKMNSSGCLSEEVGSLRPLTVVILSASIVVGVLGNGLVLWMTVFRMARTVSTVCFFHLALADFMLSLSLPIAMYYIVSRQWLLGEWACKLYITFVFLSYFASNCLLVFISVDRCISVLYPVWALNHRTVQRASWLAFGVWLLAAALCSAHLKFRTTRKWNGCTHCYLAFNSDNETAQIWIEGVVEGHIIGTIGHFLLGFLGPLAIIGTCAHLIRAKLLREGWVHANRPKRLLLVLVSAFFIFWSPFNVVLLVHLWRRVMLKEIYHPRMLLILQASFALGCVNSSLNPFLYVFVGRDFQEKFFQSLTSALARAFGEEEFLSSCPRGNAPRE
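Beta-arrestin recruitment read-out: luminescence from complemented beta-Gal in CHO-K1 GPR32 PathHunter cells, measured 1 h after detection reagent at ambient temperature following 90 min compound exposure at 37 °C; DMSO served as basal (EC0) control.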
HTT-AS promoter – HTT-AS promoter activation; AID 1508624; 48,000 tested, 0.24% active; HEK293 HTT-AS promoter firefly luciferase reporter, 24 h; response scale: percent change from vehicle, -100% = no light; Potency, µM (top dose mostly 57.5 µM), for inactives: top-dose activity change, positive = activation, most hits filed as activators; further: potency means the concentration at half of the fitted maximal effect; nearly all actives have a fitted effect of over 55% in size
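Quantitative HTS used concentration series of up to 57.5 uM final on HEK293 luciferase reporter cells, 24 h at 37 degrees C. Readout was Dual-Glo firefly luminescence.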
NTMT1 inh – NTMT1 methyltransferase inhibition. Q9BV86. NTMT1 MTase-Glo SAH luminescence, purified enzyme. Potency, µM (doses to about 114 µM), without a hit: top-dose activity change, negative = inhibition, hits mostly inhibitors. 59,000 tested, 2.5% active. AID 1645870;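 further: potency means the concentration at half of the fitted maximal effect; plate controls were DMSO vehicle for no effect and no enzyme for full effect; nearly all actives have a fitted effect of over 65% in size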
HTT promoter inh – inhibits huntingtin promoter activity | AID 1508623 | 48,000 tested, 0.93% active | HEK293 HTT promoter firefly luciferase reporter, 24 h | Potency, µM (titrated, usually from 57.5 µM), inactives show at the top dose activity change, negative = inhibition, actives largely listed as inhibitors; further: potency means the concentration at half of the fitted maximal effect; nearly all actives have a fitted effect of over 50% in size
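Luminescence was read after Dual-Glo reagent and a 10 min room-temperature incubation. Values were normalized to vehicle (0% activity) and zero RLU (-100% activity). Reporter HEK293 cells had been exposed to compounds (up to 57.5 uM final) for 24 h.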
* hit, by the source's call; i = inactive; ? = inconclusive; . = no result shown; ! = a repeat was not active; [ ] = remark or other dose. Most compounds without a hit are left out; they make up all but 4.5% or so of the library. Unless noted, the call rests on the fitted dose curve; in most records, active means well fitted curve in the direction sought with a large enough effect; inconclusive means small, poorly fitted or top-dose-only effect, or another doubt; inactive means no such curve, though single readings can be large; an effect the other way counts as inactive or inconclusive.

SMILES	OvCa metastasis	DRV1 agonist	HTT-AS promoter	NTMT1 inh	HTT promoter inh
Nc1nccn2c(C3CCC(C(=O)O)CC3)nc(-c3cc4cccc(Cl)c4[nH]3)c12 (stereo not given)	.	.	.	35.5µM*!	.
O=C1NCN(c2ccccc2)C12CCN(CCCC(c1ccc(F)cc1)c1ccc(F)cc1)CC2	.	-42.7	-32.3%	14.6%[57.5 µM]	-22.8%
Cc1cc(C)c2c(=O)cc(CSc3nnc(COc4ccccc4C)n3C)[nH]c2c1	0.2%	24.5	-11.2%	0.3%	-19.9%
CC(=O)Oc1ccc2c(c1)CC[C@@H]1[C@@H]2CC[C@]2(C)[C@@H](O)CC[C@@H]12	.	?	-11.1%	25.1µM*	-4.8%
Cc1nc(N=Nc2cc(S(=O)(=O)O)c3cc([N+](=O)[O-])cc(S(=O)(=O)O)c3c2)c(COP(=O)(O)O)c(C=O)c1O	.	-22.6	.	.	.
Cc1ccc(NC(=O)C2CCCN(c3nc4ccccc4s3)C2)c(C)c1 (stereo not given)	1.1%	-3.6	16.0%	-2.8%	-2.1%
c1nc(NCC2CCCO2)c2ccc(-c3ccc4c(c3)OCO4)cc2n1 (stereo not given)	.	.	.	-18.9%[57.5 µM]	.
CCOC(=O)c1c(Nc2ccccc2)nnc(-c2ccccc2)c1-c1ccccc1	-10.4%	-15.6	-21.2%	0.6%	-28.2%
CNCC[C@H](Oc1cccc2ccccc12)c1cccs1	-3.2%	99.1*	-44.8%	?	?
COc1ccc(NS(=O)(=O)c2ccc(-n3cccn3)cc2)cc1OC	6.3%	14.2	-89.9%	14.3%	7.94µM*
Cn1ccc2cc3c(cc21)CCN3C(=O)Nc1cccnc1	14.8%	-6.2	?	79.4µM*!	22.8%
Cc1ccc(CCNc2ncnc3onc(C)c23)cc1	-7.3%	96.8*	-35.8%	-4.6%	?
Cc1ccc(-c2ccc(=O)n(CC(=O)NCc3ccccc3)n2)cc1	.	.	.	-3.9%	.
COc1ccc(Nc2c3c(nc4ccc(NC(=O)/C=C/c5cccc(OC)c5OC)cc24)CCCC3)cc1OC	5.01µM*	-0.5	-95.0%	-4.9%	?
CN(Cc1ccccc1)C(=O)C1CCN(Cc2cccc3ccccc23)CC1	.	.	.	-2.8%	.
CCc1ccc(CNC(=O)C2CCN(C(=O)c3ccc(-n4c(C)cc5ccccc54)s3)CC2)cc1	i	-13.9	-80.4%	11.1%	?
O=c1oc(Cl)c(Cl)c2ccccc12	.	-6.5	.	.	.
NC(=O)CSc1nc2ccc(NC(=O)COc3ccccc3Cl)cc2s1	6.4%	90.3*	-15.1%	?	-12.2%
COc1cccc(CNC(=O)c2cc3c(=O)n(C)c4ccccc4c3n2C)c1	-13.3%	-2.5	-2.1%	9.7%	3.2%
Nc1ccc2c(c1)CN1C(=O)c3ccccc3C1=N2	.	13.6	-51.8%[25.1 µM]	12.6µM*	-27.4%[25.2 µM]
O=C(NCCCCc1ccccc1)c1nn(-c2ccccc2F)nc1CO	-0.9%	-4.2	-20.5%	3.7%	-23.7%
Cc1ccc(Cl)cc1N1CCN(CCNC(=O)Nc2ccc(Cl)cc2)CC1	?	84.1*	?	5.5%	-43.3%
Cc1cccc(-c2nc3c4ccccc4n(CC(=O)Nc4cccc(F)c4)c(=O)n3n2)c1	-10.3%	75.6*	21.9%	-1.8%	13.2%
CCn1nc(C)c2c(-c3ccccc3)cc(=O)n(C(C)C(=O)NCc3ccccc3OC)c21 (stereo not given)	i	-6.4	-23.3%	15.3%	-29.1%
Oc1ccc(Nc2ccccc2F)c2cccnc12	.	.	.	28.2µM*	.
Cc1nc(-c2ccc(F)cc2)sc1CCNC(=O)c1ccccc1	1.8%	62.2*	-8.0%	?	-11.7%
Cc1ccc(-c2cc(NC(=O)c3ccccc3Cl)on2)cc1	6.4%	12.6	4.47µM*	10.4%	30.3%
CCc1cccc(NS(=O)(=O)c2ccc(-n3cccn3)cc2)c1	-16.5%	85.9*	-40.4%	-0.1%	35.5µM*
CC(=O)N1CCN(c2ccc(O)cc2)CC1	.	42.0	-9.0%	28.2µM*	4.5%
